Screening results from PubChem.
A selection: hits, their analogues and other compounds. The true share with any hit is near 6.7%.
T cruzi growth-1: T. cruzi proliferation inhibition; T. cruzi beta-gal in NIH3T3, GalScreen luminescence, 90 h; 77,000 tested, 5.9% active; inhibition, % at 8.34 µM;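 active = mean inhibition above about 93%, with at least 55% of replicates each passing it, limit read from the data, passing the limit was not always enough; inconclusive = only one of those two conditions holds; inactive = neither condition holds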
Pf Dd2 growth: blocks growth of Plasmodium falciparum Dd2 parasites | P. falciparum Dd2 growth, SYBR Green, 72 h; stronger effect = lower value | activity change, % at 10 µM | 94,000 tested, 2.3% active | AID 1159554; in the data active = activity change below about -80%; inconclusive = no clear call, values can overlap the other calls
C diff HTS: inhibitors of Clostridium difficile growth; Clostridium difficile clinical isolate growth, OD600, 24 h; stronger effect = lower value; growth activity, negative = inhibition, % at 16 µg/mL (by protocol); 86,000 tested, 0.25% active; AID 1259249;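 active = mean growth activity at or below -80% and every replicate also at or below -80%; inconclusive = mean at or below -80% but some replicate above -80%; inactive = mean growth activity above -80%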;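 also: 0% = DMSO wells and -100% = levofloxacin 16 µg/mL wells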
T cruzi growth-2: Trypanosoma cruzi proliferation inhibition. shares compounds with T cruzi growth-1. T. cruzi beta-gal in NIH3T3, GalScreen luminescence, 90 h. inhibition, % at 8.35 µM. 5,600 tested, 72% active;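 active = mean replicate inhibition above about 95% and at least 55% of replicates individually reaching it, limit read from the data; inconclusive = only one of the two criteria is met; inactive = neither criterion is met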
T cruzi growth-3: inhibitors of T. cruzi proliferation | shares compounds with T cruzi growth-1 | inhibition, % at 2.09 µM | T. cruzi beta-gal in NIH3T3, GalScreen luminescence, 90 h | 5,600 tested, 21% active;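 active = mean inhibition above about 95%, with at least 55% of replicates also reaching it, limit read from the data; inconclusive = meets just one of the two conditions; inactive = meets neither condition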;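 also: plate controls were neutral control median for no effect and positive control median for full effect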
NIH3T3 tox: cytotoxicity in mouse NIH/3T3 fibroblasts; shares compounds with T cruzi growth-1; NIH/3T3 viability, CellTiter-Glo ATP luminescence, 90 h; cytotoxicity (signal decrease), % at 8.35 µM; 5,600 tested, 14% active; AID 651742;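 active = mean signal decrease across replicates above about 35% based on untreated-well scatter, with enough replicates individually passing, limit read from the data; inconclusive = no rule stated though some were filed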;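 also: 0% = median of neutral control wells and 100% = median of positive control wells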
3T3 cytotox 2: cytotoxicity in mouse NIH/3T3 fibroblasts; NIH/3T3 viability, CellTiter-Glo ATP luminescence, 90 h; 5,600 tested, 56% active; inhibition, % at 24.9 µM; AID 651744; shares compounds with T cruzi growth-1;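 active = mean loss of cell viability signal at or above a set limit, and enough replicates individually reaching it; inconclusive = meets only the mean limit or only the replicate share; inactive = meets neither condition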;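 also: 0% = median of neutral control wells and 100% = median of positive control wells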
Starred values were filed as active, the others as inactive; ? = inconclusive; nt = not tested or not shown.

SMILES | T cruzi growth-1 | Pf Dd2 growth | C diff HTS | T cruzi growth-2 | T cruzi growth-3 | NIH3T3 tox | 3T3 cytotox 2
COc1ccccc1NC(=O)N[C@H]1CC[C@H](CCNC(=O)Cc2ccccn2)O[C@H]1CO | nt | -5 | 1 | nt | nt | nt | nt
COc1ccc(NC(=O)N2CC(=O)N3[C@@H](CO)[C@H](c4ccc(-c5ccccc5)cc4)[C@@H]3C2)cc1 | nt | -12 | -17 | nt | nt | nt | nt
O=C(C[C@H]1C=C[C@H](NS(=O)(=O)c2ccc(F)cc2)[C@@H](CO)O1)NCc1ccccc1F | nt | -4 | 1 | nt | nt | nt | nt
CCCC#Cc1ccc2c(c1)O[C@H](CN(C)C(=O)Nc1ccccc1F)[C@@H](C)CN([C@H](C)CO)S2(=O)=O | nt | -20 | -1 | nt | nt | nt | nt
CS(=O)(=O)N1[C@@H](C#N)[C@@H](c2ccccc2)[C@@H]1CO | 49 | 25 | -9 | nt | nt | nt | nt
CCCNC(=O)C[C@@H]1CC[C@H]2[C@@H](COC[C@@H](O)CN2C(=O)c2ccccn2)O1 | 2 | 7 | nt | nt | nt | nt | nt
CCNC(=O)c1cc2c(c(-c3cccc(-c4ccncc4)c3)n1)[C@H](CCO)N(S(=O)(=O)CC)C2 | nt | -7 | 3 | nt | nt | nt | nt
Cc1ccccc1-c1ccc([C@@H]2[C@@H](CO)N3CCCCN(C(=O)Nc4ccc(F)cc4)C[C@H]23)cc1 | 83 | -29 | 75 | nt | nt | nt | nt
COc1ccc(NC(=O)Nc2ccc3c(c2)C(=O)N([C@H](C)CO)C[C@@H](C)[C@@H](CN(C)Cc2ccc(Cl)c(Cl)c2)OCCCC[C@H](C)O3)cc1 | 126* | -75 | 5 | 90 | 110* | 2 | 5
O=C(CN1CCOCC1)N1CCCCN2[C@H](C1)[C@H](c1ccc(-c3ccccc3)cc1)[C@@H]2CO | -6 | 15 | -6 | nt | nt | nt | nt
CCS(=O)(=O)N1CCCCN2[C@H](CO)[C@H](c3ccc(-c4cccc(C#N)c4)cc3)[C@H]2C1 | 128* | -80 | -5 | 97* | 53 | 53* | 46*
C[C@H](CO)N1C[C@H](C)[C@@H](CN(C)C(=O)Nc2ccc(C(F)(F)F)cc2)Oc2ccc(NC(=O)Nc3ccc(F)cc3)cc2CC1=O | -20 | -64 | 12 | nt | nt | nt | nt
CC(C)C#Cc1ccc2c(c1)O[C@H](CN(C)S(C)(=O)=O)[C@H](C)CN([C@H](C)CO)S2(=O)=O | 48 | -2 | -2 | nt | nt | nt | nt
CS(=O)(=O)N1[C@H](CO)[C@@H](c2ccc(C#CC3CCCCC3)cc2)[C@@H]1C#N | 93 | -44 | -3 | nt | nt | nt | nt
C[C@H]1CN([C@@H](C)CO)C(=O)Cc2cc(NC(=O)NC3CCCCC3)ccc2O[C@H]1CN(C)C(=O)Nc1cccc2ccccc12 | 14 | -9 | -17 | nt | nt | nt | nt
COCC(=O)Nc1ccc2c(c1)[C@@H]1C[C@H](CC(=O)NCc3ccccc3OC)O[C@H](CO)[C@@H]1O2 | 11 | -2 | -6 | nt | nt | nt | nt
C[C@@H](O)C#Cc1ccc([C@@H]2[C@@H](CO)N3CCCCN(S(=O)(=O)c4ccccc4)C[C@@H]23)cc1 | 117* | -6 | -10 | 41 | 9 | 10 | 26*
C[C@H]1CCCCO[C@@H](CN(C)C(=O)Nc2cccc3ccccc23)[C@@H](C)CN([C@@H](C)CO)C(=O)c2cc(NS(=O)(=O)c3ccc(F)cc3)ccc2O1 | 109* | -78 | -6 | 107* | 70 | -16 | 0
CO[C@H]1CN(C)C(=O)c2cc(NC(=O)C3CC3)ccc2OC[C@H](C)N(C(=O)CN(C)C)C[C@@H]1C | 4 | 14 | -14 | nt | nt | nt | nt
Cc1ccc(-c2ccc3c(c2)O[C@H](CN(C)C(=O)Nc2ccc(F)cc2)[C@H](C)CN([C@@H](C)CO)S3(=O)=O)cc1 | 119* | 11 | -2 | 97* | 86 | -7 | 21
Cc1ccc(S(=O)(=O)N2CC[C@@H]3[C@H](CO)Nc4ccc(C#Cc5ccc(F)cc5)cc4[C@@H]32)cc1 | -11 | -3 | -12 | nt | nt | nt | nt
CC(C)NC(=O)Nc1ccc2c(c1)C(=O)N([C@@H](C)CO)C[C@H](C)[C@H](CN(C)C(=O)Nc1ccccc1)OCCCC[C@H](C)O2 | 100* | -21 | -3 | 80 | 50 | 13 | -4
CCNC(=O)[C@@H]1[C@@H](CO)[C@@H]2Cn3c(ccc(C4=CCCC4)c3=O)[C@@H]2N1C(=O)C1CC1 | -17 | nt | 4 | nt | nt | nt | nt
C[C@H]1CN([C@@H](C)CO)C(=O)c2cc(C#CC3(O)CCCC3)cnc2O[C@H]1CN(C)C(=O)C1CCOCC1 | nt | -3 | nt | nt | nt | nt | nt
CN1C(=O)c2cc(NC(=O)Cc3cccs3)ccc2OC[C@H]2O[C@@H](CC(=O)N[C@H]3CCN(Cc4ccccc4)C3)CC[C@H]21 | 75 | nt | -2 | nt | nt | nt | nt
SMILES | T cruzi growth-1 | Pf Dd2 growth | C diff HTS | T cruzi growth-2 | T cruzi growth-3 | NIH3T3 tox | 3T3 cytotox 2
COCC(=O)N1[C@H](CO)[C@@H](c2ccccc2)C12CN(C(=O)NC1CCCCC1)C2 | nt | 19 | -3 | nt | nt | nt | nt
O=C(Nc1ccc(C(F)(F)F)cc1)N1[C@@H]2CNC[C@H]1C2c1ccc(-c2cccnc2)cc1 (stereo partly drawn) | nt | 10 | -3 | nt | nt | nt | nt
COc1ccccc1C#Cc1ccc([C@@H]2[C@@H](CO)N3CCCCN(C(=O)C4CCC4)C[C@@H]23)cc1 | 82 | -21 | 14 | nt | nt | nt | nt
CN1C(=O)c2cc(NC(=O)C3CC3)ccc2OC[C@H]2O[C@@H](CC(=O)NCCN3CCCC3)CC[C@H]21 | 4 | 1 | -3 | nt | nt | nt | nt
CC(C)NC(=O)N(C)C[C@H]1OCCCC[C@H](C)Oc2ccc(NC(=O)c3ccccc3)cc2C(=O)N([C@@H](C)CO)C[C@@H]1C | -19 | -24 | -2 | nt | nt | nt | nt
COCC#Cc1ccc2c(c1)O[C@H](CN(C)Cc1ccc3c(c1)OCO3)[C@@H](C)CN([C@@H](C)CO)S2(=O)=O | nt | -59 | 3 | nt | nt | nt | nt
Cc1ccccc1S(=O)(=O)N1[C@@H](C#N)[C@H](c2ccc(-c3ccccc3)cc2)[C@@H]1CO | 102* | -61 | 3 | 82 | 17 | 7 | 18
O=C(Nc1ccccc1)N1C[C@@H]2[C@H](c3ccccc31)[C@@H](CO)N2Cc1ccccc1Cl | 28 | -16 | 3 | nt | nt | nt | nt
C[C@@H]1CN([C@H](C)CO)S(=O)(=O)c2ccc(C#Cc3cccc(F)c3)cc2O[C@@H]1CN(C)S(=O)(=O)c1ccccc1F | 104* | -73 | 7 | 102* | 113* | 25 | 40*
C[C@H]1CN([C@@H](C)CO)C(=O)Cc2cc(N(C)C)ccc2O[C@H]1CN(C)Cc1ccc2c(c1)OCO2 | 1 | 23 | 3 | nt | nt | nt | nt
O=C(C[C@H]1C[C@@H]2c3cc(NC(=O)Nc4ccccc4F)ccc3O[C@@H]2[C@@H](CO)O1)NC1CCCCC1 | 158* | -57 | 4 | ? | 27 | 6 | 19
